Holding throughout (assay): NCI-60 one-dose screen, 48 h (100 = growth as untreated, 0 = no growth, -100 = all killed)
What all share (conditions): 10 µM unless noted

Experiment [1] deals with T-47D breast.
Experiment [2] deals with BT-549 breast.
In experiment [3] the test system is MDA-MB-435 melanoma.
The subject of experiment [4] is SW-620 colon.
For experiment [5], the system named is MCF7 breast.
Experiment [6] concerns HCT-116 colon.
In experiment [7] the test system is HCC-2998 colon.
The test system of experiment [8] is KM12 colon.

Compounds without any hit were thinned out: in the full panel of roughly 83,000, 20% have a hit.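 48-hour exposure, single concentration, 96-well plates; percent growth endpoint where 0 means no net growth. Active: below 10.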 Unmarked numbers belong to inactive results. Calls of active or inactive are those of the source.

On to `O=[N+]([O-])c1ccccc1NCSc1ccc(Cl)cc1`, for which the growth in experiment [1] was 93.3%; in experiment [2], 69.2%; in experiment [3], 93.8%; in experiment [4] it was 101%; in experiment [5], 91.9%; in experiment [6], 83.8%. For the same compound, the growth in experiment [7] is 84.3%; in experiment [8], 79.2%.
Consider `COc1ccc(-c2[nH]ncc2-c2cc3c(c(OC)c2)OCC(=O)N3)cc1`, for which the growth is 27.2% in experiment [1]; 38.4% in experiment [2]; -56.6% (active) in experiment [3]; 12.6% in experiment [4]; 15.6% in experiment [5]; 13% in experiment [6]. The figures for the growth in experiment [7] and in experiment [8] were 35.2% and 23.1%, respectively.
With `COc1cc(CNS(=O)(=O)c2ccc(C)cc2)ccc1OCc1cn(-c2ccccc2)nn1`, the growth in experiment [1] is 66.5%; in experiment [2], 88.1%; in experiment [3] it was 99.9%; in experiment [4], 98.9%; in experiment [5] it was 92.7%; in experiment [6] it was 85.1%. The growth in experiment [7] was 117%; in experiment [8], 99.4%.
In the case of `Clc1ccc2c(c1)N(CCCN1CCCC1)c1ccccc1S2`, the growth was 57.8% in experiment [1]; 66.5% in experiment [2]; -35.9% (active) in experiment [3]; 26.2% in experiment [4]; 6.29% (active) in experiment [5]; 26.5% in experiment [6]. The growth in experiment [7] was 32%; in experiment [8], 44.6%.
`CC1=NN(c2ccc(S(=O)(=O)O)cc2)C(=O)C1N=Nc1ccc(-c2ccc(N=Nc3ccc(OS(=O)(=O)c4ccc(C)cc4)cc3)c(S(=O)(=O)O)c2)cc1` (centres undefined): the growth in experiment [1] was 90.3%; in experiment [2] it was 68.4%; in experiment [3], 95.1%; in experiment [4] it was 103%; in experiment [5], 88.7%; in experiment [6], 93.9%. For the same compound, the growth is 104% in experiment [7] and 105% in experiment [8].
With `COc1ccc(C(Cc2ccccc2)NCCN2CCOCC2)cc1` (centres undefined), the growth is 85.4% in experiment [1]; 82.1% in experiment [2]; 105% in experiment [3]; 107% in experiment [4]; 89.2% in experiment [5]; 95.9% in experiment [6]. The growth in experiment [7] was 86.6%; in experiment [8], 104%.
Regarding `COc1ccc(N2C(=O)C(Oc3ccccc3)C2c2ccc(C)cc2)cc1` (centres undefined), the growth in experiment [1] was 96.9%; in experiment [2], 99.3%; in experiment [3], 98.7%; in experiment [4], 94.8%; in experiment [5], 96.3%; in experiment [6], 95.5%. Moreover, the figures for the growth in experiment [7] and in experiment [8] were 97.7% and 96.2%, respectively.
For `OC(COc1ccccc1Cl)CN1CCN(c2cccc(Cl)c2)CC1` (centres undefined), the growth in experiment [1] was 109%; in experiment [2], 95.5%; in experiment [3], 109%; in experiment [4], 110%; in experiment [5], 93.8%; in experiment [6] it was 98.3%. The growth was 114% in experiment [7] and 104% in experiment [8].
`COc1cc(C(=O)c2cc(C)c3[nH]c4ccc(C)cc4c3c2C)cc(OC)c1OC`: the growth was 39.9% in experiment [1]; 14.5% in experiment [2]; 17.5% in experiment [3]; 31.4% in experiment [4]; 11.6% in experiment [5]; 5.32% (active) in experiment [6]. Besides, the growth in experiment [7] is 15.9%; in experiment [8], 3.84% (active).
As for `O=C1/C(=C/c2ccc(F)cc2)Sc2c(Br)cccc21`, the growth in experiment [1] is 43.4%; in experiment [2], 87%; in experiment [3], 102%; in experiment [4], 89.4%; in experiment [5], 20.1%; in experiment [6], 85.8%. Besides, the growth was 99.3% in experiment [7] and 86% in experiment [8].
For `N#Cc1c(-c2ccc(Cl)cc2)nc(NCCO)[nH]c1=O`, the growth in experiment [1] was 89.4%; in experiment [2], 102%; in experiment [3], 106%; in experiment [4], 112%; in experiment [5], 95.3%; in experiment [6] it was 104%. The values for the growth in experiment [7] and in experiment [8] were 103% and 96.9%, respectively.
In the case of `Cn1cc(-c2ccc3cc(-c4ccc(CC(=O)Nc5cc(C(C)(C)C)nn5C)cc4)cnc3c2)cn1`, the growth is -0.815% (active) in experiment [1]; -8.22% (active) in experiment [2]; 5.58% (active) in experiment [3]; 20.1% in experiment [4]; 13.4% in experiment [5]; 11.5% in experiment [6]. Further, the growth in experiment [7] is 32.9%; in experiment [8], -33.3% (active).
In the case of `O=C(Nc1ccc(OS(=O)(=O)c2ccc(F)cc2)cc1)c1ccc(Cl)cc1`, the growth in experiment [1] is 78.1%; in experiment [2], 97.4%; in experiment [3], 117%; in experiment [4] it was 108%; in experiment [5], 92.9%; in experiment [6] it was 95.5%. Besides, the results for the growth in experiment [7] and in experiment [8] were 106% and 103%, respectively.
For the compound `Cc1cccc2c(=O)c3c(sc12)c(NCc1ccccc1)nc1ccccc13`, the growth was 48.4% in experiment [1]; 101% in experiment [2]; 109% in experiment [3]; 95.5% in experiment [4]; 27.2% in experiment [5]; 77% in experiment [6]. Further, the results for the growth in experiment [7] and in experiment [8] were 90.3% and 84.5%, respectively.
Take `C=C1CC[C@H](C(C)C)[C@@H]2[C@H]1[C@H]1CC(=C)[C@@H](O)CC[C@@](C)(O)[C@@H]2O1`: the growth in experiment [1] was 97.1%; in experiment [2] it was 99.2%; in experiment [3], 96.8%; in experiment [4], 96.7%; in experiment [5], 97%; in experiment [6], 86.2%. For the same compound, the values for the growth in experiment [7] and in experiment [8] were 77.9% and 96.3%, respectively.
`N#Cc1c(Nc2cccc(Cl)c2)sc(C(=O)c2cc3cc(Cl)ccc3o2)c1N`: the growth in experiment [1] is 73.7%; in experiment [2] it was 113%; in experiment [3] it was 86.3%; in experiment [4] it was 18.2%; in experiment [5], 70.2%; in experiment [6], 72.4%. In addition, the growth was 105% in experiment [7] and 34.5% in experiment [8].
With `CNc1ccc(Nc2cccc(C)c2)c2c1C(=O)c1ccccc1C2=O`, the growth was 40.9% in experiment [1]; 110% in experiment [2]; 135% in experiment [3]; 85.4% in experiment [4]; 10.2% in experiment [5]; 92.4% in experiment [6]. Further, the growth in experiment [7] was 88.5%; in experiment [8], 48.4%.
Regarding `CCOC(=O)c1cnn2c3ccccc3n(S(=O)(=O)c3ccc(OC)cc3)c12`, the growth is 71.8% in experiment [1]; 17.5% in experiment [2]; 2.91% (active) in experiment [3]; 25.9% in experiment [4]; 18.5% in experiment [5]; 14.4% in experiment [6]. Besides, the growth was 16.9% in experiment [7] and 25.9% in experiment [8].
As for `CN(C(=O)NCc1cccc(F)c1Cl)[C@H](COC(=O)Nc1cc2ccccc2cn1)CC(O)CO` (some centres undefined), the growth in experiment [1] was 89%; in experiment [2] it was 43.9%; in experiment [3], 104%; in experiment [4] it was 92.2%; in experiment [5] it was 98.9%; in experiment [6] it was 95.4%. In addition, the growth is 110% in experiment [7] and 104% in experiment [8].
In the case of `CC1Cc2ccccc2N1NC(=O)c1ccc(Cl)c(S(N)(=O)=O)c1` (centres undefined), the growth was 100% in experiment [1]; 92.1% in experiment [2]; 102% in experiment [3]; 105% in experiment [4]; 92.2% in experiment [5]; 98.2% in experiment [6]. Further, the growth is 96% in experiment [7] and 107% in experiment [8].
For `COc1cc(C(=O)c2cnc(-c3cccc4[nH]ccc34)[nH]2)cc(OC)c1OC`, the growth in experiment [1] is 70.6%; in experiment [2] it was 40.2%; in experiment [3], -34.8% (active); in experiment [4] it was 19.7%; in experiment [5] it was 22.4%; in experiment [6], -8.06% (active). The growth in experiment [7] was 20.9%; in experiment [8], 4.18% (active).
In the case of `CCN1C(=O)N(CC)C2Nn3c(s/c(=C4\C(=O)N(CC(C)C)c5ccccc54)c3=O)=NC21` (centres undefined), the growth in experiment [1] is 46%; in experiment [2], 52.7%; in experiment [3], -45.9% (active); in experiment [4], 35.7%; in experiment [5], 26.1%; in experiment [6], 14.4%. The figures for the growth in experiment [7] and in experiment [8] were 76.5% and 31.9%, respectively.
As for `CCN(CC)CCNc1nc2ccccc2c2c(=O)c3cc(Cl)ccc3sc12`, the growth in experiment [1] is 60.4%; in experiment [2] it was 94%; in experiment [3], 15.6%; in experiment [4] it was 17.2%; in experiment [5] it was 52.3%; in experiment [6], 20.5%. Further, the growth in experiment [7] is 14.2%; in experiment [8], 26.5%.
As for `CCCCCCCNC(=O)CCCNc1ncnc2c1ncn2-c1cccc(C(C)O)c1` (centres undefined), the growth in experiment [1] is 74.1%; in experiment [2], 93.5%; in experiment [3] it was 97.5%; in experiment [4], 101%; in experiment [5], 86.6%; in experiment [6] it was 104%. The growth in experiment [7] is 103%; in experiment [8], 95.6%.
In the case of `Cc1ccccc1C(=O)NN`, the growth in experiment [1] is 102%; in experiment [2], 106%; in experiment [3], 111%; in experiment [4], 113%; in experiment [5] it was 102%; in experiment [6], 108%. Moreover, the growth in experiment [7] is 95.4%; in experiment [8], 112%.
`COC1=C(C)C(=O)c2c(c(CCCl)c3n2CCC3OC(C)=O)C1=O` (centres undefined): the growth is 60.6% in experiment [1]; -48.2% (active) in experiment [2]; -58% (active) in experiment [3]; 3.87% (active) in experiment [4]; -39.9% (active) in experiment [5]; -19.7% (active) in experiment [6]. Further, the growth in experiment [7] is -48.1% (active); in experiment [8], -18.6% (active).
Consider `CCOC(=O)c1c(C)oc2ncnc(N3CCN(C(=O)COc4ccc(C(C)(C)C)cc4)CC3)c12`, for which the growth in experiment [1] is 47.7%; in experiment [2], 54.3%; in experiment [3], 99.8%; in experiment [4], 99.8%; in experiment [5], 83%; in experiment [6] it was 75.2%. Also, the growth is 104% in experiment [7] and 89.9% in experiment [8].
Take `Cn1cc(-c2cc3ncnc(Nc4ccc(CC(=O)Nc5cc(C(C)(C)C)on5)cc4)c3s2)cn1`: the growth was 30.7% in experiment [1]; 52.5% in experiment [2]; 40.7% in experiment [3]; 38.8% in experiment [4]; 41.5% in experiment [5]; 21.8% in experiment [6]. Further, the growth is 99.1% in experiment [7] and 19.1% in experiment [8].

For the origin of these results see PubChem BioAssay (NCI).
